The results in this text go back to PubChem BioAssay (NCATS).

What all share (test): qHTS profiling for inhibitors of Plasmodium falciparum proliferation (AID 504749); further: nearly all actives have a fitted effect of over 60% in size
What all share (settings): P. falciparum in erythrocytes, SYBR Green DNA, 72 h; series mostly up to 28.7 µM

One assay concerns AS120. The method in brief: (§1)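 Each compound contacts P. falciparum-infected red blood cells for 72 h at 37 C; lysis buffer (Tris, EDTA, saponin, Triton X, SYBR Green I) is added and fluorescence measured next morning; values normalized to controls.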
Another assay relates to ATS189. The method in brief: as §1
A further assay relates to ATS95. The essentials:
as §1

A further assay relates to C2A. The essentials:
as §1

The next assay relates to CP185. The essentials:
as §1

The next assay has as its system CP191. The method in brief: as §1
The next assay concerns CP192. The essentials: as §1
The test system of the next assay is CP194. The essentials: as §1
A further assay deals with CP201. The essentials:
as §1

In a further assay the test system is CP203. The method in brief:
as §1

Another assay has as its system CP211. The essentials:
as §1

Another assay relates to CP215. The essentials: as §1
Another assay relates to CP217. The method in brief:
as §1

A further assay has as its system CP237. The essentials:
as §1

In a further assay the test system is CP238. The method in brief: as §1
The test system of another assay is CP247. The method in brief: as §1
The subject of a further assay is CP250. The method in brief:
as §1

The test system of a further assay is CP252. The method in brief:
as §1

In the next assay the test system is CP256. The essentials: as §1
The test system of another assay is CP260. The essentials:
as §1

Inconclusive results are not listed. Active and inactive are the calls of the source. The call rests on the fitted dose curve; in most records, active means well fitted inhibition curve with a large enough effect; inconclusive means small, poorly fitted or top-dose-only effect; inactive means flat fitted curve, though single readings scatter.
Potency means the concentration at half of the fitted maximal effect.

`CCCCCCCCCCCC(=O)[O][Sn]([CH2]CCC)([CH2]CCC)[O]C(=O)CCCCCCCCCCC`: the Potency entry with AS120, in the assay on ATS189, in the assay on ATS95, in the assay on C2A, in the assay with CP185 and in the assay with CP191 was “inactive” throughout. Also, the Potency entry in the assay on CP192, in the assay on CP194, with CP201, in the assay with CP203, with CP211 and in the assay on CP215 was “inactive” throughout. Moreover, the Potency entry with CP217, with CP238, in the assay with CP247, in the assay on CP250, in the assay on CP252 and in the assay with CP256 was “inactive” in each case. Further, the Potency with CP237 and in the assay on CP260 was 10000 nM (active) in each case.

Regarding `C=CCCCCCCCCC(=O)O`, the Potency result with AS120, in the assay with ATS189, with ATS95, with C2A, in the assay with CP185 and with CP191 was “inactive” in each case. The Potency result in the assay on CP192, with CP194, in the assay on CP201, in the assay on CP203, in the assay on CP211 and with CP215 was “inactive” in each case. For the same compound, the Potency result in the assay with CP217, in the assay with CP237, in the assay with CP238, in the assay on CP247, in the assay on CP250 and with CP252 was “inactive” each time. Besides, the Potency entry in the assay on CP256 and in the assay with CP260 was “inactive” throughout.

Turning to `[O-][n+]1ccccc1SSc1cccc[n+]1[O-]`, the Potency in the assay with AS120 was 891 nM (active); in the assay with ATS189, 1120 nM (active); with ATS95, 891 nM (active); in the assay with C2A it was 891 nM (active); with CP185, 1120 nM (active); with CP191 it was 1260 nM (active). Also, the Potency with CP192 was 1350 nM (active); in the assay with CP194, 1070 nM (active); in the assay with CP201, 1900 nM (active); with CP203, 1350 nM (active); with CP211, 1070 nM (active); in the assay with CP215 it was 1350 nM (active). Also, the Potency in the assay on CP217 was 1260 nM (active); in the assay with CP237 it was 891 nM (active); with CP238 it was 1120 nM (active); in the assay on CP247, 891 nM (active); in the assay with CP250, 708 nM (active); in the assay on CP252 it was 1000 nM (active). The Potency in the assay on CP256 is 2000 nM (active); with CP260, 708 nM (active).

For `C=CC(N)CCC(=O)O` (centres undefined), the Potency entry in the assay with AS120, with ATS189, in the assay on ATS95, with C2A, with CP185 and in the assay with CP191 was “inactive” in each case. The Potency result in the assay on CP192, in the assay on CP194, in the assay on CP201, in the assay on CP203, with CP211 and in the assay with CP215 was “inactive” throughout. In addition, the Potency entry in the assay with CP217, in the assay on CP237, in the assay with CP238, in the assay with CP247, in the assay on CP250 and with CP252 was “inactive” throughout. Also, the Potency result in the assay on CP256 and in the assay with CP260 was “inactive” in each case.

Turning to `CC1(C)C[C@@H]1C(=O)N/C(=C\CCCCSC[C@H](N)C(=O)O)C(=O)O`, the Potency entry in the assay on AS120, with ATS189, in the assay on ATS95, in the assay with C2A, with CP185 and in the assay on CP191 was “inactive” throughout. Also, the Potency entry with CP192, in the assay on CP194, in the assay on CP201, in the assay on CP203, in the assay on CP211 and with CP215 was “inactive” throughout. Further, the Potency result with CP217, in the assay on CP237, in the assay on CP238, with CP247, in the assay with CP250 and in the assay on CP252 was “inactive” in each case. Further, the Potency result with CP256 is “inactive”.

As to `CC(C(=O)O)c1ccc2c(c1)[nH]c1ccc(Cl)cc12` (centres undefined), the Potency result with AS120, with ATS189, in the assay with ATS95, in the assay on C2A, with CP185 and in the assay with CP191 was “inactive” throughout. Further, the Potency entry in the assay with CP192, in the assay on CP194, in the assay on CP201, in the assay with CP203, in the assay with CP211 and in the assay with CP215 was “inactive” throughout. Besides, the Potency result in the assay on CP217, in the assay with CP237, in the assay on CP238, in the assay on CP247, in the assay with CP250 and in the assay with CP252 was “inactive” in each case. In addition, the Potency result with CP256 and in the assay on CP260 was “inactive” in each case.

With `CCCOC(=O)c1ccc(O)cc1`, the Potency entry in the assay on AS120, in the assay on ATS189, in the assay on ATS95, with C2A, with CP185 and in the assay with CP191 was “inactive” in each case. Moreover, the Potency result with CP192, in the assay on CP194, in the assay on CP201, with CP203, in the assay with CP211 and in the assay on CP215 was “inactive” each time. Also, the Potency entry in the assay with CP217, in the assay with CP237, with CP238, in the assay with CP247, in the assay on CP250 and in the assay on CP252 was “inactive” throughout. Moreover, the Potency entry in the assay with CP256 and in the assay with CP260 was “inactive” in each case.

Take `O=C(O)[C@H](O)[C@@H](O)[C@H](O)[C@H](O)CO`: the Potency result with AS120, in the assay on ATS189, in the assay with ATS95, with C2A, with CP185 and in the assay on CP191 was “inactive” throughout. Further, the Potency entry in the assay with CP192, in the assay on CP194, in the assay with CP201, in the assay on CP203, in the assay on CP211 and with CP215 was “inactive” each time. The Potency result in the assay on CP217, with CP237, with CP238, with CP247, in the assay on CP250 and in the assay on CP252 was “inactive” throughout. Also, the Potency entry with CP256 and in the assay on CP260 was “inactive” in each case.

As to `O=C(O)COc1ccc(C(=O)c2cccs2)c(Cl)c1Cl`, the Potency result with AS120, with ATS189, in the assay on ATS95, with C2A, in the assay on CP185 and in the assay on CP191 was “inactive” in each case. The Potency entry in the assay with CP192, with CP194, with CP201, in the assay on CP203, in the assay on CP211 and in the assay on CP215 was “inactive” each time. Further, the Potency entry with CP217, in the assay on CP237, in the assay on CP238, in the assay with CP247, in the assay with CP250 and in the assay on CP252 was “inactive” each time. The Potency result in the assay on CP256 and with CP260 was “inactive” in each case.
